Data: publication PMC4336329 (PLoS ONE, 2015)
Among all 310,000 compounds or so, about 2,200 (0.71%) showed an effect of 50% or more. Effects have a minus sign here. The sample as a whole holds a higher share of strong results than the screen did.

Target: human ether-à-go-go-related gene (hERG) potassium channel (human, UniProt Q12809)
Experiment: primary screen, population patch clamp on CHO cells stably expressing hERG; higher = less effect of the substance

Chain of human ether-à-go-go-related gene (hERG) potassium channel (Q12809 whole entry, looked up): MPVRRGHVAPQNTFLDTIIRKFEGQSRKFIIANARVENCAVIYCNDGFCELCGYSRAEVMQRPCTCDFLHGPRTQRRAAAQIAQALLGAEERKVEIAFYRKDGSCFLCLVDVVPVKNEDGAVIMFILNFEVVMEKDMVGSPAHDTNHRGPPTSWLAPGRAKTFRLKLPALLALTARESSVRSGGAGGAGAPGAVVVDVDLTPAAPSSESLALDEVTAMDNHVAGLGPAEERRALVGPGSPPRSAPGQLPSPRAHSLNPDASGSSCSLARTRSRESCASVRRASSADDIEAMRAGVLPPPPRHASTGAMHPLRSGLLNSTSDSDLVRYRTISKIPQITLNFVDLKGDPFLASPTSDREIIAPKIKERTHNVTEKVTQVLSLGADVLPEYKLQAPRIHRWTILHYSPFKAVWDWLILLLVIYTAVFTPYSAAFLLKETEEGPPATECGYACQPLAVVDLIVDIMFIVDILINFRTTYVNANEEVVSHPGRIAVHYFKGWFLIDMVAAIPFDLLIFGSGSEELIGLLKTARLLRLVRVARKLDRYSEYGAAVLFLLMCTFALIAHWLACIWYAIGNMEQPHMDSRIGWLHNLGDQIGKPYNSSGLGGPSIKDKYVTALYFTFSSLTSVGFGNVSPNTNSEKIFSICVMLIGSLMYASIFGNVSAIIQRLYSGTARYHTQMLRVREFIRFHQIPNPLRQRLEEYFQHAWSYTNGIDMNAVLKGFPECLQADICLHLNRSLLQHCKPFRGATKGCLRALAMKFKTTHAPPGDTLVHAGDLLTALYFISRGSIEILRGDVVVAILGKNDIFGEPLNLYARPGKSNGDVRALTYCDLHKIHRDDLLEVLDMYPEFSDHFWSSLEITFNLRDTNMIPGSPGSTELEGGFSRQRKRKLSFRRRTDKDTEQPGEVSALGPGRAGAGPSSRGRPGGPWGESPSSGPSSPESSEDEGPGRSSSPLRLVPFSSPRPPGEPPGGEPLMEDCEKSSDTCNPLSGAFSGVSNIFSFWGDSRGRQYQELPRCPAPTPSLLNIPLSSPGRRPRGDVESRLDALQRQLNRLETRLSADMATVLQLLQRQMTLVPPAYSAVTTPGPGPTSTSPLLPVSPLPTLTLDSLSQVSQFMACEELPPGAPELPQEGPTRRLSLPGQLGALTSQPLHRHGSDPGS

| Structure (SMILES) | hERG current change (%, negative = inhibition) at 1uM [%] |
| --- | --- |
| CCCCNCC(=O)Nc1ccc(NC(=O)CNCCCC)cc1 | 16.2 |
| CN(CCNC(=O)c1ccc(CS(=O)(=O)c2c(Cl)cccc2Cl)o1)CCc1ccccc1 | -50.4 |
| COCC(=O)Nc1c(C(=O)N2CCCC2)oc2ccccc12 | 8.9 |
| Cn1c2ccccc2c2nnc(SC3CCOC3=O)nc21 (centres unmarked) | 3.35 |
| O=C(COC(=O)CN1C(=O)c2ccccc2C1=O)Nc1cccc(F)c1 | 5.95 |
| CCNC(=O)N1CCN(CCCC(c2ccc(F)cc2)c2ccc(F)cc2)CC1.Cl | -90.3 |
| COc1ccccc1CN1CCC(n2nccc2NC(=O)c2ccccc2Cl)CC1 | -47.2 |
| Nc1[nH]c(N=NC(=O)c2ccccc2O)c2ccccc12 | -57.5 |
| C/C(N)=C(/C#N)C(=O)CSc1nc2cc(Cl)ccc2s1 | -7.65 |
| O=C(NC1CC2CCCC(C1)N2Cc1ccc(F)cc1)c1ccc(F)cc1 (centres unmarked) | -38.3 |
| OCC1(CCCc2ccccc2)CCN(C2CCSCC2)CC1 | -65.4 |
| CCCCn1c(CCNC(=O)c2ccco2)nc2ccccc21 | 7.54 |
| C/C(=N\Nc1nc2ccccc2[nH]1)c1ccc(C)o1 | 8.2 |
| CC(CN1CCC(n2nccc2NC(=O)c2ccccc2Cl)CC1)c1ccccc1 (centres unmarked) | -43.6 |
| CC(=O)Oc1cc2c(cc1Cl)C1(CC(c3ccccc3Cl)O2)CC(C)(C)NC(=S)N1 (centres unmarked) | 4.5 |
| Fc1ccc(Cn2nnnc2C(c2cccs2)N2CCN(C3CCCCC3)CC2)cc1 (centres unmarked) | -51.6 |
| CC1(c2ccc3ccccc3c2)NC(=O)N(CC(=O)Nc2ncccc2O)C1=O (centres unmarked) | 14.4 |
| COc1ccccc1CN1C2CCCC1CC(NC(=O)/C=C/c1ccccc1)C2 (centres unmarked) | -43.8 |
| COc1ccc(CCNC(=O)C2CCN(Cc3nc(-c4cccc(Cl)c4)oc3C)CC2)cc1OC | -80.9 |
| CCC(Oc1ccc2c(c1)C(=O)CC(C)(C)O2)C(=O)NCCN1CCCCCC1.O=C(O)C(=O)O (centres unmarked) | -9.15 |
| CC(=O)Nc1ccc(N(C(=O)c2ccccn2)C(C(=O)NC2CCCCC2)c2ccc(F)cc2)cc1 (centres unmarked) | 12.2 |
| CCCCCCCN1C2=NCCN2c2ccccc21.Cl | -60.7 |
| Cc1csc(NC(=O)CSc2nnc(C)c(=O)n2N)n1 | 1.29 |
| CSc1nc2nc3c(c(=O)n2[nH]1)CCC3 | 1.88 |
| O=C(/C=C/c1ccc(F)cc1)N1CCN(c2ncccn2)CC1 | 18.1 |
| CCOc1ccc(NC(=O)CN2CCN(C3c4ccccc4-c4ccccc43)CC2)cc1 | -25.5 |
| O=C(Nn1cnnc1)c1cc([N+](=O)[O-])cc([N+](=O)[O-])c1 | 5.11 |

| Structure (SMILES) | hERG current change (%, negative = inhibition) at 1uM [%] |
| --- | --- |
| COc1cc(CCC(=O)N2CCN(c3ccccc3)CC2)cc(OC)c1OC | -0.0932 |
| CCOc1ccc(NC(=O)CCC(=O)c2ccc(OC)cc2)cc1 | 16.1 |
| Cc1cc(N2CCN(c3ccccc3)CC2)nc(-n2nc(C)cc2C)n1 | -51 |
| COc1ccc2[nH]c(CN3CCC(CO)(CCOc4ccccc4)CC3)c(C)c2c1 | 9.37 |
| CC(C)Oc1ccc(CNC(=O)C2CCN(C(=O)N3CCOc4ccccc43)CC2)cc1 | 6.25 |
| CC(C)(C)OC(=O)NC(CNCc1ccccc1)Cc1ccccc1 (centres unmarked) | 3.93 |
| Fc1cccc(CSc2ccc3nnc(-c4ccccn4)n3n2)c1 | -50.2 |
| Cc1cccn2c(=O)c3cc(C(=O)NCCCOC(C)C)sc3nc12 | 9.15 |
| CN1CCN(CCNC(=O)Nc2ccc([N+](=O)[O-])cc2)CC1 | 10.7 |
| COC(=O)c1ccc(NC(=O)CCN2CCCCC2)cc1.Cl | -51 |
| Cc1cc(C)nc(-n2nc(C)cc2NC(=O)c2cccc(S(=O)(=O)N(C)C)c2)n1 | 8.89 |
| Cc1cccc(OCC(=O)N2CCN(C(=O)c3ccc([N+](=O)[O-])cc3)CC2)c1 | -38.8 |
| CC(CCc1ccccc1)NCC(O)COc1ccccc1 (centres unmarked) | -6.95 |
| COc1ccc(-c2nnn(Cc3nc(N)nc(N4CCOCC4)n3)n2)cc1OC | 3.65 |
| Cc1cc(C)n2nc(-c3cnn(C)c3C(F)(F)F)cc2n1 | 1.96 |
| CCOc1ccc(S(=O)(=O)N(CC(=O)NCc2cccnc2)c2ccc(F)cc2)cc1 | -67.2 |
| Cc1ccc(S(=O)(=O)Nc2ccc(-c3ccc4nncn4n3)cc2)cc1 | 24.9 |
| C=CCC1c2cccc(C(=O)O)c2C(=O)N1c1cccc(C)c1 (centres unmarked) | 11.5 |
| COc1cn(-c2ccccc2)nc1C(=O)Nc1ccc(C)cc1Cl | 11.4 |
| CCn1ncc(NC(=S)NCCc2ccccc2)c1C(N)=O | 2.4 |
| COc1ccccc1NC(=S)NC1CCCC1 | 14.8 |
| O=C(COc1ccc2ccc(=O)oc2c1)NCCc1c[nH]c2ccc(F)cc12 | 12.5 |
| CC1CCN(CC(O)COc2ccc(F)cc2)CC1 (centres unmarked) | -13.3 |
| COc1cc2ccccc2cc1C(=O)N1CC(C)CC(C)C1 (centres unmarked) | -3.89 |
| COC(=O)C1=C(CSCc2ccco2)NC(=O)NC1c1cc(C)ccc1C (centres unmarked) | -8.26 |
| OCCC1CN(C2CCC2)CCN1Cc1ccc(F)c(F)c1 (centres unmarked) | 12.1 |
